About 7,900 targets were measured; listed, in parts, are those with a hit and a random draw of the rest. About 0.6% of all pairs of compound and target were hits. A number with no mark means an inactive call.

Sequence of UniProt Q15758 (Q15758 whole entry, looked up): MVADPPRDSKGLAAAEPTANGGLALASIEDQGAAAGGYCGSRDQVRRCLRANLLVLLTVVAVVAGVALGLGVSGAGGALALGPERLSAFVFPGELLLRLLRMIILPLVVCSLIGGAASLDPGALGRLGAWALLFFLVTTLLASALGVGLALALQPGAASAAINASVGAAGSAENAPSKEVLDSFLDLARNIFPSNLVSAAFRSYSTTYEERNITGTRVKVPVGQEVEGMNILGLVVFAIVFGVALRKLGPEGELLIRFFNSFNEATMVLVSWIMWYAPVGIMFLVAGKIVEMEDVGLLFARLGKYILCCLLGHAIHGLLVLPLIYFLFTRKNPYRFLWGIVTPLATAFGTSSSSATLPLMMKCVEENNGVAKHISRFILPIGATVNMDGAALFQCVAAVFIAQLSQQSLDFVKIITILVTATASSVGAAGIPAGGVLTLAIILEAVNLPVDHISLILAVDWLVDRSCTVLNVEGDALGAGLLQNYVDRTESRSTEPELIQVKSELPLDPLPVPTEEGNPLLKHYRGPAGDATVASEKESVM
Sequence of UniProt P54136 (P54136 whole entry, looked up): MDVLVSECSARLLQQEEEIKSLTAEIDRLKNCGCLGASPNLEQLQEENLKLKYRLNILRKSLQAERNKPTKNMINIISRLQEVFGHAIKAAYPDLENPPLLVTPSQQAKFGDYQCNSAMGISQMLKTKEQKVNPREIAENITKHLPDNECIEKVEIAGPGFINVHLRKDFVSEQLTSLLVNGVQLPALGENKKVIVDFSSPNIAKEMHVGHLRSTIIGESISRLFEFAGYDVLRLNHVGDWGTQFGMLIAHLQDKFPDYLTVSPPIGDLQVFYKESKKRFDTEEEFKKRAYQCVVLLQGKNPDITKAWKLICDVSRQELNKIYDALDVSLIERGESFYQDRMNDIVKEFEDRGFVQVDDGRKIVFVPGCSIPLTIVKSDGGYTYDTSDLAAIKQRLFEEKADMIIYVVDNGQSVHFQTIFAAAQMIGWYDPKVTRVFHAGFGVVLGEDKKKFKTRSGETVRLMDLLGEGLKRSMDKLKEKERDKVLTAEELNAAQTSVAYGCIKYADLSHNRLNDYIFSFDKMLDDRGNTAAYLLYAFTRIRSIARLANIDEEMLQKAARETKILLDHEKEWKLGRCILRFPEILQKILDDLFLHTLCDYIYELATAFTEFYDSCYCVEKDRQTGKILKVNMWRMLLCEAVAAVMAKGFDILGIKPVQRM
Sequence of UniProt P40938 (P40938 whole entry, looked up): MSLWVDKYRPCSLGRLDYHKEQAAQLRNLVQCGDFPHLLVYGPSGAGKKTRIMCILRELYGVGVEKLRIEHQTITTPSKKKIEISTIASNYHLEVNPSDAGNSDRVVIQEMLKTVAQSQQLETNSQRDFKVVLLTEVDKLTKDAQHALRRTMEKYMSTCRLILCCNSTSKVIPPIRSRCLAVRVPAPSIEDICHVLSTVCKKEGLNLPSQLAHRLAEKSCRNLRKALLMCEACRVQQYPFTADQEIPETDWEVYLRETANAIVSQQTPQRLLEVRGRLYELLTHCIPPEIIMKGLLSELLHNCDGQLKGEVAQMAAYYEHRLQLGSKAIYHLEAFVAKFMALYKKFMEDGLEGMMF
Sequence of UniProt Q8TD22 (Q8TD22 whole entry, looked up): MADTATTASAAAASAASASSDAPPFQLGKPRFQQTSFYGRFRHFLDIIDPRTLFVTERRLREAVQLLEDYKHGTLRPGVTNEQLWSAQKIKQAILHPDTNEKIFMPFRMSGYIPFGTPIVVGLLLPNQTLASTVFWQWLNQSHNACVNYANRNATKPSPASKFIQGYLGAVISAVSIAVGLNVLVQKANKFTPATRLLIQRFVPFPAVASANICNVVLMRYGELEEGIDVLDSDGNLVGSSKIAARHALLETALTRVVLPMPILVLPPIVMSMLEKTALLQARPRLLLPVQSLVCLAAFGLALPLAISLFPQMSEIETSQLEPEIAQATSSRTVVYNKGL
Sequence of UniProt P06400 (P06400 whole entry, looked up): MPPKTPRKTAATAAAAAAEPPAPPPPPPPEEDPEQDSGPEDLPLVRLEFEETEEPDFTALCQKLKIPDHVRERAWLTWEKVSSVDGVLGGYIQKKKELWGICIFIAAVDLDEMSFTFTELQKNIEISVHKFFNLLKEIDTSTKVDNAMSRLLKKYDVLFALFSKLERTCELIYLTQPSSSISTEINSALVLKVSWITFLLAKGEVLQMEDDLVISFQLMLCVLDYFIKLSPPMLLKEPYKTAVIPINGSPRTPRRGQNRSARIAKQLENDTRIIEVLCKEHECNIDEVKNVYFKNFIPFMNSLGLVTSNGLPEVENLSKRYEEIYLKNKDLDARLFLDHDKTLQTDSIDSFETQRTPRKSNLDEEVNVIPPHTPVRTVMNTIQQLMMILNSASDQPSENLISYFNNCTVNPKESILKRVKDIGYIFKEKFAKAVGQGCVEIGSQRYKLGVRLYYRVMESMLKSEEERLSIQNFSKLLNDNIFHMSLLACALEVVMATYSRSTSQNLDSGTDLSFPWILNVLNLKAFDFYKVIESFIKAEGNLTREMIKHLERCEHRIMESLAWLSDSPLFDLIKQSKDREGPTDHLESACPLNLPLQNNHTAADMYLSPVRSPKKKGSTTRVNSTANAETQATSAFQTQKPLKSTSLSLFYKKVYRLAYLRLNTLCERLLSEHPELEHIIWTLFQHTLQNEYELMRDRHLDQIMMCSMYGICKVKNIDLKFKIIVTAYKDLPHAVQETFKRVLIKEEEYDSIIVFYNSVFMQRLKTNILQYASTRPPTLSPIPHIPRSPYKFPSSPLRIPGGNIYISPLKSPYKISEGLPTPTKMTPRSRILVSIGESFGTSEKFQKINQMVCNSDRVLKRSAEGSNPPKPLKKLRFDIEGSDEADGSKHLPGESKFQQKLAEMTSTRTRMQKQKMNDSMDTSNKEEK
Sequence of UniProt Q96ER3 (Q96ER3 whole entry, looked up): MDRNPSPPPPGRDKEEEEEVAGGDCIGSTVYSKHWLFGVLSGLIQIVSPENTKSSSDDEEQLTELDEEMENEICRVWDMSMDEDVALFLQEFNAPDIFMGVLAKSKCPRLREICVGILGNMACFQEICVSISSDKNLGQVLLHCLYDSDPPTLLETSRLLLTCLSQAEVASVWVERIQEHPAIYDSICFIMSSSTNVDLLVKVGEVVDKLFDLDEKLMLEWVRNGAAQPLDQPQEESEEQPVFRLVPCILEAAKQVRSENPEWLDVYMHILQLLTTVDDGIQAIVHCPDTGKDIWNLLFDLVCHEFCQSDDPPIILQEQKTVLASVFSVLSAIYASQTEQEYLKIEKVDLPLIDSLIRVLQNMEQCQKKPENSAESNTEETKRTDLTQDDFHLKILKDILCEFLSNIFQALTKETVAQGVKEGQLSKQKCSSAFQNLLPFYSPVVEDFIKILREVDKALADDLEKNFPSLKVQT
Sequence of UniProt Q5JTH9 (Q5JTH9 whole entry, looked up): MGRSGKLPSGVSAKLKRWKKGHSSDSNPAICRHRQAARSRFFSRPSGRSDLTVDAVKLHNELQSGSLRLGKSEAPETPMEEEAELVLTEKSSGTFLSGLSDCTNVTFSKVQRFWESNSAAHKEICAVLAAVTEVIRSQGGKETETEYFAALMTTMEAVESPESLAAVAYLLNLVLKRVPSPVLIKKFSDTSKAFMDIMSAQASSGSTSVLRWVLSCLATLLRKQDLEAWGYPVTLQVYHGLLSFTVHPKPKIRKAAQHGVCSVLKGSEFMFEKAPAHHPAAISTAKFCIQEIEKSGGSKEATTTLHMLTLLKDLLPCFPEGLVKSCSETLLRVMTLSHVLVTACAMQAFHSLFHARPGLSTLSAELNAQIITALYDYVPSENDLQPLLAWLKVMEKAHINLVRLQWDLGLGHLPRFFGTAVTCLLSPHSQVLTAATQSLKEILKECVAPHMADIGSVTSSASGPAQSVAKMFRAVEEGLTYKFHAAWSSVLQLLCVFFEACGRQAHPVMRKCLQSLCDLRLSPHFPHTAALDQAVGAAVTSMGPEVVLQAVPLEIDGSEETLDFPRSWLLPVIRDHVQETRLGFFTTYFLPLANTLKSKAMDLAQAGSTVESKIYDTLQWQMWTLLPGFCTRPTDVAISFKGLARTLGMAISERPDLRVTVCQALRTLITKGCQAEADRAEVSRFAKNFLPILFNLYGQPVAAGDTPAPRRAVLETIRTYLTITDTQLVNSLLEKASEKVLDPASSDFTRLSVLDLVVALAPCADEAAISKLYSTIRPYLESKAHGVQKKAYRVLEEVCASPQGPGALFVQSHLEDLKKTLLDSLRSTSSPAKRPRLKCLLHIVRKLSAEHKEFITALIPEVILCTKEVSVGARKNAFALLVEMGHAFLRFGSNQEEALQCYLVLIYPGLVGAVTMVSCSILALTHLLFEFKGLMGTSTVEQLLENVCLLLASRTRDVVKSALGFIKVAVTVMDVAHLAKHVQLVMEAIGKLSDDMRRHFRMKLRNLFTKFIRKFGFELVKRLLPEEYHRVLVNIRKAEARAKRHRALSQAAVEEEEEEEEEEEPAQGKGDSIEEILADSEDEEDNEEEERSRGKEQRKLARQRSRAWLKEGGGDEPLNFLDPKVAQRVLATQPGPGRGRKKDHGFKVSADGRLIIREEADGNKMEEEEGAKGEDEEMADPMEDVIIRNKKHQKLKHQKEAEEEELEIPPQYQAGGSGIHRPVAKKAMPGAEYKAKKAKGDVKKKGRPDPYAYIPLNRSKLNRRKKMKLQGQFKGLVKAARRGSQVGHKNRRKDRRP
Sequence of UniProt Q5VZM2 (Q5VZM2 whole entry, looked up): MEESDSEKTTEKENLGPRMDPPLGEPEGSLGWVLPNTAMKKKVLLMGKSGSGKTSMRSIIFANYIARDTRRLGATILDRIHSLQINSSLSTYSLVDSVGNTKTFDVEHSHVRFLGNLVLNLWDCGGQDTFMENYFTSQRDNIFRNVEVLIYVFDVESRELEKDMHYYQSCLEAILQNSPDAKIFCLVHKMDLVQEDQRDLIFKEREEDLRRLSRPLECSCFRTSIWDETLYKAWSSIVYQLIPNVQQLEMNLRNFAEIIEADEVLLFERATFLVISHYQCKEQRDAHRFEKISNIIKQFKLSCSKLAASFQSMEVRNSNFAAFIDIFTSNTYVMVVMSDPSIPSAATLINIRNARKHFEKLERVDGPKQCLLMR

Compound in the experiment: c1cn2cc(-c3ccc4cn[nH]c4c3)nc(Nc3ccc(N4CCOCC4)cc3)c2n1 [entospletinib]
The experiment in a line: log2 fold change, soluble protein after heating vs DMSO (PISA); higher = thermal stabilisation; K562 cells, 10 uM, 30 min; active = over 0.2 and 3.5 SD of the protein, either way, in both replicates (recomputed). The essentials:
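Aliquots of K562 cells (2×10^6 cells/mL) treated with 10 μM compound for 30 min were heated for 3 min over 48°C-58°C. After pooling and extraction in PBS with 0.5% NP-40 at 4°C, soluble protein from a 21,000xg, 90 min spin was quantified by TMTpro 16plex LC-MS/MS with channel sums equalised. Thermal stability is expressed against control samples, from duplicates, as a log2 fold change.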
For the target SERINC1 (UniProt Q9NRX5), the log2 fold change was 0.022.
Take SESN2 (UniProt P58004): the log2 fold change was 0.167.
To RRAGB (UniProt Q5VZM2) belongs -0.04; to RPS19 (UniProt P39019), 0.057.
To ROCK2 (UniProt O75116) belongs -0.049.
The same measure for RALY (UniProt Q9UKM9): -0.001; for SAAL1 (UniProt Q96ER3): 0.093; for RANBP2 (UniProt P49792): -0.009.
As for RPS4X (UniProt P62701), the log2 fold change was 0.082.
To ROCK1 (UniProt Q13464) belongs -0.009.
SERPINA7 (UniProt P05543): the log2 fold change is 0.273.
The same measure for SHROOM2 (UniProt Q13796): -0.173.
To RPA3 (UniProt P35244) belongs -0.02; to RIOK2 (UniProt Q9BVS4), 0.105; to SAMSN1 isoform 3 (UniProt Q9NSI8), -0.058.
The same measure for SLC12A9 (UniProt Q9BXP2): -0.021.
In the case of ROR2 (UniProt Q01974), the log2 fold change is -0.025.
To RBM8A (UniProt Q9Y5S9) belongs 0.061; to SGPL1 (UniProt O95470), -0.017.
As to RUNX1 isoform 8 (UniProt Q01196), the log2 fold change is 0.116.
To RALA (UniProt P11233) belongs -0.026; to RAB9A (UniProt P51151), -0.015.
As to RPS6KA3 (UniProt P51812), the log2 fold change was 0.037.
To SLC1A5 (UniProt Q15758) belongs -0.032; to RPS25 (UniProt P62851), 0.075; to RARS (UniProt P54136), 0.165.
The same measure for SH2D1B (UniProt O14796): -0.372; for RB1 (UniProt P06400): 0.037; for ROMO1 (UniProt P60602): 0.045.
The same measure for RFC3 (UniProt P40938): -0.037.
For SFXN5 (UniProt Q8TD22), the log2 fold change was 0.01.
The same measure for RAP2C (UniProt Q9Y3L5): 0.017; for RRP12 (UniProt Q5JTH9): -0.132; for REL (UniProt Q04864): 0.054.
Take RPP14 (UniProt O95059): the log2 fold change was -0.066.
For RAB33B (UniProt Q9H082), the log2 fold change was -0.018.
To SF3B5 (UniProt Q9BWJ5) belongs 0.021.

The values above are taken from the supplement of paper PMC10849652.
